# In paper PMC5795388:
# How the values were obtained:
# Assay in all cases: cross-link between two proteins; cross-linking mass spectrometry
# [1] = target: DnaJ homolog subfamily C member 11 (UniProt Q5U458)
# [2] = target: Cytochrome b-c1 complex subunit 1, mitochondrial (UniProt Q9CZ13)
# [3] = target: NADH-ubiquinone oxidoreductase 75 kDa subunit, mitochondrial (UniProt Q91VD9)
# [4] = target: Isocitrate dehydrogenase [NAD] subunit alpha, mitochondrial (UniProt Q9D6R2)
# [5] = target: Mitochondrial fission regulator 1-like (UniProt Q9CWE0)
# [6] = target: Double-stranded RNA-binding protein Staufen homolog 1 (UniProt Q9Z108)
# [7] = target: Mitochondrial import inner membrane translocase subunit Tim9 (UniProt Q9WV98)
# [8] = target: ATP synthase peripheral stalk subunit d, mitochondrial (UniProt Q9DCX2)
# [9] = target: Methylmalonic aciduria type A homolog, mitochondrial (UniProt Q8C7H1)
# [10] = target: NADH dehydrogenase [ubiquinone] 1 beta subcomplex subunit 10 (UniProt Q9DCS9)
# [11] = target: ATP synthase peripheral stalk subunit F6, mitochondrial (UniProt P97450)
# [12] = target: Cytochrome c oxidase subunit 6C (UniProt Q9CPQ1)
# [13] = target: Cytochrome b-c1 complex subunit Rieske, mitochondrial (UniProt Q9CR68)
# [14] = target: Cytochrome c1, heme protein, mitochondrial (UniProt Q9D0M3)
# [15] = target: 2-oxoglutarate dehydrogenase complex component E1 (UniProt Q60597)
# 2-oxoglutarate dehydrogenase complex component E1, sequence (Q60597 whole entry, one chain of several): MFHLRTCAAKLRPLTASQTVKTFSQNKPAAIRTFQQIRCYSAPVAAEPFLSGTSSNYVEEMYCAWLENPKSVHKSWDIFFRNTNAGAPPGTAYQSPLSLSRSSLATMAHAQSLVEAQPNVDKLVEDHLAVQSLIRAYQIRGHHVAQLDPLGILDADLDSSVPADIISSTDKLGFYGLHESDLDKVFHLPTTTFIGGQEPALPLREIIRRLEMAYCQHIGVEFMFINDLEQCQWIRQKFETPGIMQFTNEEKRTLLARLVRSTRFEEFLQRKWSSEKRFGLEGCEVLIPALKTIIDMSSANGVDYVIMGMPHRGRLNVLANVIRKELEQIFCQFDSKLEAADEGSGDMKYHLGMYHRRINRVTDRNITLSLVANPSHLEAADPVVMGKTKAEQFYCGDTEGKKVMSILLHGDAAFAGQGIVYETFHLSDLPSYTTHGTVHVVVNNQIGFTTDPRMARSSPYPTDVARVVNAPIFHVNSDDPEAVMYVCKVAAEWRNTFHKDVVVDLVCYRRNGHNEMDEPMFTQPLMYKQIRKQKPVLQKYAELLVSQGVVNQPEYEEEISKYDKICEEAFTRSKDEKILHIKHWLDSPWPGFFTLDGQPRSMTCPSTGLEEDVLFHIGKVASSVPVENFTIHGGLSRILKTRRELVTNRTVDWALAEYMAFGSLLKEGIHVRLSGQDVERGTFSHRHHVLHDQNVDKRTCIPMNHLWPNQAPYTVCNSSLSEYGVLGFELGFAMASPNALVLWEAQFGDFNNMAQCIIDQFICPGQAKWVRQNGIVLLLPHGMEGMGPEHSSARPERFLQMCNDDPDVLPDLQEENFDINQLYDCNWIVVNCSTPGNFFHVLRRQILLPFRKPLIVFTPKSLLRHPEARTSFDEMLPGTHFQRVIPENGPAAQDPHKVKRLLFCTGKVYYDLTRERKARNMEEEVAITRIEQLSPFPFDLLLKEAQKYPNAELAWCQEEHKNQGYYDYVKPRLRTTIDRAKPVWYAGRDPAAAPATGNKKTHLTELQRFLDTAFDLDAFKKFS
# Cytochrome b-c1 complex subunit 1, mitochondrial, sequence (Q9CZ13 whole entry, one chain of several): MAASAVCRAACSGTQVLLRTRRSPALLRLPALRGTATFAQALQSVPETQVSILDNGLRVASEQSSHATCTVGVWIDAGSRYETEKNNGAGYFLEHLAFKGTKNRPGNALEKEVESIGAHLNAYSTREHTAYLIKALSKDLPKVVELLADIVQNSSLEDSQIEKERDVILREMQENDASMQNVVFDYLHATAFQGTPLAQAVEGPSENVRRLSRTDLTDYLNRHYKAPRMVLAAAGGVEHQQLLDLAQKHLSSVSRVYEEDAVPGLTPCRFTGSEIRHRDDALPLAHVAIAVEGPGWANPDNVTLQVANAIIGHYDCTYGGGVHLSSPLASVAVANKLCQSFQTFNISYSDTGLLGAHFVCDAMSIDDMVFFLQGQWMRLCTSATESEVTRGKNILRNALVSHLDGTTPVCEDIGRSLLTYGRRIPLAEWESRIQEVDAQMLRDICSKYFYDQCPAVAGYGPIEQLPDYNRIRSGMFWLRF
# ATP synthase peripheral stalk subunit d, mitochondrial, sequence (Q9DCX2 whole entry): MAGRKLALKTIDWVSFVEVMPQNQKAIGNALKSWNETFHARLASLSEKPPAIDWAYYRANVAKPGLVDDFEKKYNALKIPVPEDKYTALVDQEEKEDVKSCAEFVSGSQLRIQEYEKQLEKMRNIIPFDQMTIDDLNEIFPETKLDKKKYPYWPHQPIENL
# Mitochondrial import inner membrane translocase subunit Tim9, sequence (Q9WV98 whole entry): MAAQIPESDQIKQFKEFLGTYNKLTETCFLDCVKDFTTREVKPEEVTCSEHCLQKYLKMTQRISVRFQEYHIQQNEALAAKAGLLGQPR
# NADH dehydrogenase [ubiquinone] 1 beta subcomplex subunit 10, sequence (Q9DCS9 whole entry, one chain of several): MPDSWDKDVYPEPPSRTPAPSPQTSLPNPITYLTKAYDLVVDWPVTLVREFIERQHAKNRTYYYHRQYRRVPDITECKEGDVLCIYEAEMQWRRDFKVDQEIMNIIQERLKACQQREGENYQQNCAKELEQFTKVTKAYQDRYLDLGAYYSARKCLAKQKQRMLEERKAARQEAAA
# ATP synthase peripheral stalk subunit F6, mitochondrial, sequence (P97450 whole entry): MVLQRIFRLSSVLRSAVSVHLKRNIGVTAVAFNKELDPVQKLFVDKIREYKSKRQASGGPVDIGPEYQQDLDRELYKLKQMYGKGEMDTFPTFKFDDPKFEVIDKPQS
# DnaJ homolog subfamily C member 11, sequence (Q5U458 whole entry): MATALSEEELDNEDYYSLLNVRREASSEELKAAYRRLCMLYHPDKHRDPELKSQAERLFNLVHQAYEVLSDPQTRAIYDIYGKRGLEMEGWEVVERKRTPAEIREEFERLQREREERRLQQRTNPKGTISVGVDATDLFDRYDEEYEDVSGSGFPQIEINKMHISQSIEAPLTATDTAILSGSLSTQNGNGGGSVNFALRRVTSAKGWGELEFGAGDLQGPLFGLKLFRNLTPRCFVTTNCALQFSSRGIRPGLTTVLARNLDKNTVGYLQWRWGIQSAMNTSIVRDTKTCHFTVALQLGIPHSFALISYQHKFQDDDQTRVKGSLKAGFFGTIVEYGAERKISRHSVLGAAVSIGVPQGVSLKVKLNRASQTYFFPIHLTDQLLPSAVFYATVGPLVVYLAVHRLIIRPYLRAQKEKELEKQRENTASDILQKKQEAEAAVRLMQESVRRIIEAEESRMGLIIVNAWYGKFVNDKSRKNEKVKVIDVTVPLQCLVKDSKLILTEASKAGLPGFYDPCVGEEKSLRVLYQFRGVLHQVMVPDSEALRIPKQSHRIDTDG
# Cytochrome b-c1 complex subunit Rieske, mitochondrial, sequence (Q9CR68 whole entry, one chain of several): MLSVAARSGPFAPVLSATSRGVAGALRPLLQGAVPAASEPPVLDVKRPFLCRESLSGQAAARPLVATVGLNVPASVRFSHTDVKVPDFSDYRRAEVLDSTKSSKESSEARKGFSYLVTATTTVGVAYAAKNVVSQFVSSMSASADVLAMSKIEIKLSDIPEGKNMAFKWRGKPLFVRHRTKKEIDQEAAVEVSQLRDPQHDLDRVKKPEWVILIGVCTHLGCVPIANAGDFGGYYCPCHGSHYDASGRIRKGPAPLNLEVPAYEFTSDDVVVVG
# Cytochrome c1, heme protein, mitochondrial, sequence (Q9D0M3 whole entry): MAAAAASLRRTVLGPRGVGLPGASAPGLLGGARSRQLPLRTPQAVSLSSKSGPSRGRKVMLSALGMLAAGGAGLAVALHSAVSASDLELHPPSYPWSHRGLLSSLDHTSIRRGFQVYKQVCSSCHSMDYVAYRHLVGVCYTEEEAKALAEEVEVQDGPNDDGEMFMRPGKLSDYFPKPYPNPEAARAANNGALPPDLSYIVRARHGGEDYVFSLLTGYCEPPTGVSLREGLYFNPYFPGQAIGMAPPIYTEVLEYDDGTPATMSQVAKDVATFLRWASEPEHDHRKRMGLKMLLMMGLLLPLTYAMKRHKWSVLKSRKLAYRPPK
# NADH-ubiquinone oxidoreductase 75 kDa subunit, mitochondrial, sequence (Q91VD9 whole entry): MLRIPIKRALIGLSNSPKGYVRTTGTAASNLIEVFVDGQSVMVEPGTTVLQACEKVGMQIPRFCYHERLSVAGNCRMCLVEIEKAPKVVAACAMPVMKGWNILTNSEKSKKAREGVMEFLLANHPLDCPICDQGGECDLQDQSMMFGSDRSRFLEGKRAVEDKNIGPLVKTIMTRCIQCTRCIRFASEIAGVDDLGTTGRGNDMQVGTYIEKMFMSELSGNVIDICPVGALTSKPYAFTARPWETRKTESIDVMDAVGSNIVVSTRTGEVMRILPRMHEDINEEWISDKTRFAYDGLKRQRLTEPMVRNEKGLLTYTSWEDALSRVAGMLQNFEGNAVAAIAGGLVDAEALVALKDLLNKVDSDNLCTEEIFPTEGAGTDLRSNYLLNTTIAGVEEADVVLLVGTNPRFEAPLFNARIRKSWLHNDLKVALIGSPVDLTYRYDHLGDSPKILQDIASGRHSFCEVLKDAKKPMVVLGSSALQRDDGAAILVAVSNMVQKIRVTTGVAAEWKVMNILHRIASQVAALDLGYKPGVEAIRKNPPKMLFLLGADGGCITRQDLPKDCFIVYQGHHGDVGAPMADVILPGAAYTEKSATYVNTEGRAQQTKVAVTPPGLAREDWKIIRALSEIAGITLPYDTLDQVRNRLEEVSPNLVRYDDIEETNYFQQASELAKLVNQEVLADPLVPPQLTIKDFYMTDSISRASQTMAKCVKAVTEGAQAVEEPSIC
# Mitochondrial fission regulator 1-like, sequence (Q9CWE0 whole entry): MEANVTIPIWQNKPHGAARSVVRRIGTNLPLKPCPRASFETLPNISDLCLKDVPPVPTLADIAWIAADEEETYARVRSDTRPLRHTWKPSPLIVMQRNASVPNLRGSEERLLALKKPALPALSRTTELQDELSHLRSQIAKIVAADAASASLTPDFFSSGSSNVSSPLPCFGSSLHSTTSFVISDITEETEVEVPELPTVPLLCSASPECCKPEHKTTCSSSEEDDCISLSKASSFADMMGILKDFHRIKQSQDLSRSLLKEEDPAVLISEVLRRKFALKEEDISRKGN
# Cytochrome c oxidase subunit 6C, sequence (Q9CPQ1 whole entry): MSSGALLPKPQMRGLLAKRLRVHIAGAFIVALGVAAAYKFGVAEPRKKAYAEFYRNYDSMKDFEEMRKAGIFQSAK
# Double-stranded RNA-binding protein Staufen homolog 1, sequence (Q9Z108 whole entry): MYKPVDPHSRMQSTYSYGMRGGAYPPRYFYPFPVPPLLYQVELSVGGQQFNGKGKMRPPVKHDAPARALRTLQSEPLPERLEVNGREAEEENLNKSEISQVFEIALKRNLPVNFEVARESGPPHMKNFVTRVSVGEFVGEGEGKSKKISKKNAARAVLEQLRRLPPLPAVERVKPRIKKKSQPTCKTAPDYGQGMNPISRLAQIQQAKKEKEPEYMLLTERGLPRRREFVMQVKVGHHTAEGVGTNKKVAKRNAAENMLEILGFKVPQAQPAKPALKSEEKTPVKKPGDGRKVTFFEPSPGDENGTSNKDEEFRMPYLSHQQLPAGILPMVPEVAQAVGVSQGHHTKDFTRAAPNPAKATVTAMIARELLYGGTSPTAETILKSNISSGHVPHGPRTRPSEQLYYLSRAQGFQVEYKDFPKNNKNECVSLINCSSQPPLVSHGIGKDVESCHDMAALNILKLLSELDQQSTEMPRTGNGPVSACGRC
# Cytochrome c, somatic, P62897, sequence (P62897 whole entry): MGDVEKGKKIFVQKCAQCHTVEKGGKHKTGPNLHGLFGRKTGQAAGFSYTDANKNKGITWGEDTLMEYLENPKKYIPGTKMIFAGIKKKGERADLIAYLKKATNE
substance,measurement,setting,value
"Metaxin-2, O88441",listed as a hit,[1],yes
"Succinate dehydrogenase [ubiquinone] flavoprotein subunit, mitochondrial, Q8K2B3",listed as a hit,[2],yes
"NADH dehydrogenase [ubiquinone] iron-sulfur protein 6, mitochondrial, P52503",listed as a hit,[3],yes
"Aspartate aminotransferase, mitochondrial, P05202",listed as a hit,[2],yes
same,listed as a hit,[4],yes
"Mitochondrial Rho GTPase 1, Q8BG51",listed as a hit,[5],yes
"Acetyl-CoA acetyltransferase, mitochondrial, Q8QZT1",listed as a hit,[6],yes
"Mitochondrial import inner membrane translocase subunit Tim10, P62073",listed as a hit,[7],yes
"ATP synthase F(0) complex subunit 8, P03930",listed as a hit,[8],yes
"Methylmalonyl-CoA mutase, mitochondrial, P16332",listed as a hit,[9],yes
"NADH dehydrogenase [ubiquinone] 1 beta subcomplex subunit 8, mitochondrial, Q9D6J5",listed as a hit,[10],yes
"Malate dehydrogenase, mitochondrial, P08249",listed as a hit,[11],yes
same,listed as a hit,[8],yes
same,listed as a hit,[2],yes
"Cytochrome c, somatic, P62897",listed as a hit,[12],yes
"Cytochrome b-c1 complex subunit 8, Q9CQ69",listed as a hit,[13],yes
same,listed as a hit,[14],yes
"Dihydrolipoyl dehydrogenase, mitochondrial, O08749",listed as a hit,[15],yes
